Test results published in PubChem BioAssay (NCATS).
Inconclusive results are not listed. Values without a mark were called inactive. The source made the active and inactive calls. The call rests on the fitted dose curve; in most records, active means well fitted cell-killing curve with a large enough effect; inconclusive means small, poorly fitted or top-dose-only effect, or effect the other way; inactive means flat fitted curve, though single readings scatter.

Test: qHTS assay for cell viability of the p53RE-bla HCT-116 cell line (AID 743292); further: nearly all actives have a fitted effect of over 55% in size
Conditions: p53RE-bla HCT-116 viability, ATP luminescence, 16 h; series mostly up to 95 µM; activity change, negative = cytotoxicity: at the top concentration
Text: U.S. Tox21 Program National Center for Advancing Translational Sciences [NCATS] NIH Chemical Genomics Center [NCGC] U.S. Environmental Protection Agency [EPA] National Institutes of Environmental Health Sciences [NIEHS] National Toxicology Program [NTP] U.S. Food and Drug Administration [FDA] Tox21 Assay Overview: The CellTiter-Glo Luminescent Cell Viability Assay (Promega, Madison, WI) is a homogeneous method to determine the number of viable cells in culture based on quantitation of the ATP present, which signals the presence of metabolically active cells. This cell viability assay was used to screen environmental chemicals in the CellSensor p53RE-bla HCT-116 cell line (Invitrogen).
Tox21 Assay Protocol Summary: Cell viability after compound treatment was measured using a luciferase-coupled ATP quantitation assay (CellTiter-Glo viability assay, Promega, Madison, WI) in CellSensor p53RE-bla HCT-116 cell line (Invitrogen). Total intracellular ATP content corresponds to the number of metabolically competent cells after compound treatment. The cells were dispensed at 4,000 cells/5 uL/well in 1,536-well white/solid bottom assay plates using a Flying Reagent Dispenser (Aurora Discovery, San Diego, CA). The cells were incubated for 5 h at 37 C, followed by the addition of 23 nL of compounds dissolved in DMSO, positive controls or DMSO only using a pintool work station (Kalypsys, San Diego, CA). The assay plates were incubated for 16 h at 37 C, followed by the addition of 5 uL/well of CellTiter-Glo reagent. After 30 min incubation at room temperature, the luminescence intensity of the plates was measured using a ViewLux plate reader (PerkinElmer, Shelton, CT).
On the % scale 0 is the no-effect control and ±100 the full control effect.

Row | Structure (SMILES) | activity change, negative = cytotoxicity [%] | Potency
1 | O=[N+]([O-])c1ccc(O)c([N+](=O)[O-])c1 | -4.32 | 
2 | ClC(Cl)C(Cl)Cl | -1.94 | 
3 | CC(=O)[O-].CC(=O)[O-].CC(=O)[O-].[Cr+3] | 11.4 | 
4 | ClCc1ccccc1 | -2.1 | 
5 | Oc1cc(Cl)c(Cl)c(Cl)c1Cl | -14.6 | 
6 | CN(C)c1ccc(N)cc1 | -18.5 | 
7 | [N-]=[N+]=[N-] | -0.0988 | 
8 | O=C(O)c1cccc(Cl)c1 | -7.88 | 
9 | Nc1ccc(Cc2ccc(N)c(Cl)c2)cc1Cl | 2.98 | 
10 | C1CC2OC2CC1C1CO1 (stereo not given) |  | inactive
11 | OCCOCCO | -5.48 | 
12 | Clc1ccc(Cl)c(Cl)c1 |  | inactive
13 | Oc1ccc(Cl)c(Cl)c1Cl | -18.2 | 
14 | ClCCBr | 0.804 | 
15 | c1ccc(P(c2ccccc2)c2ccccc2)cc1 | -12.7 | 
16 | CCCN(CCC)c1c([N+](=O)[O-])cc(C(F)(F)F)cc1[N+](=O)[O-] |  | inactive
17 | C/C=C/CC#N | 2.89 | 
18 | Oc1cccc(Cl)c1 | -1.7 | 
19 | CC(=O)NNc1ccccc1 | 9.71 | 
20 | Nc1ccc(Oc2ccc(N)cc2)cc1 |  | inactive

Row | Structure (SMILES) | activity change, negative = cytotoxicity [%] | Potency
21 | CCOC(=O)CC(SP(=O)(OC)OC)C(=O)OCC (stereo not given) | -2.81 | 
22 | Oc1cc(Cl)cc(Cl)c1 | -9.54 | 
23 | Cc1ccc2c(C)cccc2c1 | 3.14 | 
24 | N#CCc1ccccc1 | -3.06 | 
25 | O=C(Cc1ccccc1)OCc1ccccc1 | -3.08 | 
26 | Nc1ccc(Cc2ccc(N)cc2)cc1 |  | inactive
27 | CCNCC | 5.23 | 
28 | CCN(N=O)C(N)=O | -2.67 | 
29 | CCOS(C)(=O)=O | -4.7 | 
30 | COC(=O)Nc1cccc(OC(=O)Nc2cccc(C)c2)c1 | 3.14 | 
31 | Cc1cc(C)cc(OP(=O)(Oc2cc(C)cc(C)c2)Oc2cc(C)cc(C)c2)c1 | -6.78 | 
32 | [C-]1=CC=CC1.[C-]1=CC=CC1.[Cl-].[Cl-].[Ti+4] | -3.15 | 
33 | [O-][Cl+]O | -2.07 | 
34 | Cc1cc(Cl)ccc1O | 3.02 | 
35 | O=P(OCCCl)(OCCCl)OCCCl | -5.32 | 
36 | Cc1cc(-c2ccc(N)c(C)c2)ccc1N |  | inactive
37 | C=C(C)CCl | 1.61 | 
38 | Clc1cccc(Cl)c1 | -10.4 | 
39 | CC(C)C#N | -2.09 | 
40 | CN1CSC(=S)N(C)C1 |  | inactive
